Test results published in PubChem BioAssay (EPA / NIEHS).
Active and inactive are the calls of the source. Rule for the calls: active = hit-call score of the fitted dose curve at least 0.9, where 1 is the maximum; inactive = score below 0.9.

What was measured:
Settings in all cases: mRNA level, 48 h; actives raise or lower the signal
[1] = read-out: Intercellular Adhesion Molecule 1 (ICAM1), ICAM1 (gene 3383); assay: LTEA_HepaRG_ICAM1: Life Technologies and Expression Analysis (LTEA) Assay for Intercellular Adhesion Molecule 1 (ICAM1) using HepaRG (AID 2283507)
How it was run: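 ICAM1 transcript levels measured by qRT-PCR, normalized to three housekeeping genes (ACTB, GAPDH, POLR2A), after 48 h chemical exposure of HepaRG cells. Duplicate eight-point half-log series from 100 uM in 0.5% DMSO; gain or loss fitted against vehicle.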

[2] = read-out: Insulin-like growth factor-binding protein 1 (IGFBP1), IGFBP1 (gene 3484); assay: LTEA_HepaRG_IGFBP1: Life Technologies and Expression Analysis (LTEA) Assay for Insulin-like growth factor-binding protein 1 (IGFBP1) using HepaRG (AID 2283508)
How it was run: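 Read-out is qRT-PCR transcript level normalized to three housekeeping genes, fitted in both directions against 0.5% DMSO. Differentiated HepaRG cells received eight half-log concentrations (top 100 uM) in duplicate for 48 h in serum-free induction medium.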

[3] = read-out: Interleukin 6 (IL6), IL6 (gene 3569); assay: LTEA_HepaRG_IL6: Life Technologies and Expression Analysis (LTEA) Assay for Interleukin 6 (IL6) using HepaRG (AID 2283509)
How it was run: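 qRT-PCR read-out of IL6 transcript, normalized to three housekeeping genes, after 48 h chemical exposure of HepaRG cells; 8-point half-log series, top 100 uM, 0.5% DMSO vehicle. Bidirectional curve fitting against DMSO baseline.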

[4] = read-out: Interleukin 6 Receptor (IL6R), IL6R (gene 3570); assay: LTEA_HepaRG_IL6R: Life Technologies and Expression Analysis (LTEA) Assay for Interleukin 6 Receptor (IL6R) using HepaRG (AID 2283510)
How it was run: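 HepaRG, 48 h exposure, 8-pt half-log series, top 100 uM, 0.5% DMSO vehicle, duplicates. Read-out: TaqMan qRT-PCR of IL6R transcript, housekeeping-gene normalized. Gain or loss fitted relative to DMSO baseline.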

[5] = read-out: Potassium channel subfamily K member 1 (KCNK1), KCNK1 (gene 3775); assay: LTEA_HepaRG_KCNK1: Life Technologies and Expression Analysis (LTEA) Assay for Potassium channel subfamily K member 1 (KCNK1) using HepaRG (AID 2283511)
How it was run: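 HepaRG, 48 h exposure, 8-pt half-log series top 100 uM, 0.5% DMSO vehicle, duplicates. Readout: KCNK1 transcript by qRT-PCR (Fluidigm array), housekeeping-normalized; bidirectional curve fit relative to DMSO baseline.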

[6] = read-out: Keratin 19 (KRT19), KRT19 (gene 3880); assay: LTEA_HepaRG_KRT19: Life Technologies and Expression Analysis (LTEA) Assay for Keratin 19 (KRT19) using HepaRG (AID 2283512)
How it was run: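 KRT19 transcript measured by TaqMan qRT-PCR, referenced to three housekeeping genes, after HepaRG cells received test chemicals for 48 h. Eight half-log concentrations, top 100 uM, 0.5% DMSO vehicle; increases and decreases both fitted.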

[7] = read-out: JUN Transcription Factor, JUN (gene 3725); assay: LTEA_HepaRG_JUN: Life Technologies and Expression Analysis (LTEA) Assay for JUN Transcription Factor using HepaRG (AID 2283513)
How it was run: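 HepaRG, 48 h exposure, 8-pt half-log series top 100 uM, 0.5% DMSO, duplicate. JUN mRNA by qRT-PCR (Fluidigm), housekeeping-normalized (ACTB/GAPDH/POLR2A); bidirectional curve fit vs DMSO baseline.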

[8] = read-out: Lipase C (LIPC), LIPC (gene 3990); assay: LTEA_HepaRG_LIPC: Life Technologies and Expression Analysis (LTEA) Assay for Lipase C (LIPC) using HepaRG (AID 2283514)
How it was run: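 HepaRG, 48 h exposure, 8-pt half-log series from 100 uM in 0.5% DMSO, duplicates. Readout: LIPC mRNA by Fluidigm qRT-PCR, housekeeping-normalized (ACTB/GAPDH/POLR2A). Gain or loss fitted bidirectionally against DMSO baseline.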

[9] = read-out: MicroRNA 122 (MIR122), gene 406906; assay: LTEA_HepaRG_MIR122: Life Technologies and Expression Analysis (LTEA) Assay for MicroRNA 122 (MIR122) using HepaRG (AID 2283516); note: the transcript read is the microRNA miR-122
How it was run: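 qRT-PCR read-out (TaqMan, Fluidigm array), normalized to three housekeeping genes; HepaRG cells dosed 48 h at 8 concentrations up to 100 uM in 0.5% DMSO, duplicate; gain or loss fitted against DMSO baseline.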

[10] = read-out: matrix metalloproteinase-10 (MMP10), MMP10 (gene 4319); assay: LTEA_HepaRG_MMP10: Life Technologies and Expression Analysis (LTEA) Assay for matrix metalloproteinase-10 (MMP10) using HepaRG (AID 2283517)
How it was run: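 Transcript levels come from Fluidigm qRT-PCR normalized to three housekeeping genes, with curves fitted bidirectionally against 0.5% DMSO. Human HepaRG cells were dosed for 48 hours at concentrations up to 100 uM.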

MYC, MYC (gene 4609) = assay: LTEA_HepaRG_MYC: Life Technologies and Expression Analysis (LTEA) Assay for MYC using HepaRG (AID 2283518)
How it was run: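 MYC transcript changes, up or down relative to 0.5% DMSO, from TaqMan qRT-PCR normalized to three housekeeping genes. Human HepaRG cultures received chemicals for 48 h at eight half-log concentrations up to 100 uM, in duplicate.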

[11] = read-out: matrix metalloproteinase-3 (MMP3), MMP3 (gene 4314); assay: LTEA_HepaRG_MMP3: Life Technologies and Expression Analysis (LTEA) Assay for matrix metalloproteinase-3 (MMP3) using HepaRG (AID 2283519)
How it was run: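 qRT-PCR read-out of MMP3 mRNA (normalised to three housekeeping genes) in HepaRG liver cells after 48 h chemical exposure; 8-point half-log series, top 100 uM, 0.5% DMSO vehicle. Bidirectional curve fitting against DMSO baseline.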

[12] = read-out: Paternally Expressed 10 (PEG10), PEG10 (gene 23089); assay: LTEA_HepaRG_PEG10: Life Technologies and Expression Analysis (LTEA) Assay for Paternally Expressed 10 (PEG10) using HepaRG (AID 2283520)
How it was run: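 qRT-PCR read-out: PEG10 mRNA normalised to three housekeeping genes, fitted bidirectionally against 0.5% DMSO vehicle. HepaRG cells received test chemicals for 48 h in serum-free induction medium, 8 points, top 100 uM, half-log steps.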

[13] = read-out: Nuclear factor NF-kappa-B p105 subunit (Homo sapiens) (UniProt P19838); assay: LTEA_HepaRG_NFKB1: Life Technologies and Expression Analysis (LTEA) Assay for Nuclear Factor Kappa B Subunit 1 (NFKB1) using HepaRG (AID 2283521)
How it was run: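 Differentiated human HepaRG cells were exposed for 48 h in serum-free induction medium to eight concentrations (top 100 uM, half-log steps, 0.5% DMSO), in duplicate. NFKB1 mRNA was measured by TaqMan qRT-PCR, normalized to ACTB/GAPDH/POLR2A, and fitted bidirectionally against DMSO.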

[14] = read-out: Protein phosphatase 2A (PPP2R4), PTPA (gene 5524); assay: LTEA_HepaRG_PPP2R4: Life Technologies and Expression Analysis (LTEA) Assay for Protein phosphatase 2A (PPP2R4) using HepaRG (AID 2283522)
How it was run: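 HepaRG, 48 h exposure, 8-pt half-log series from 100 uM, 0.5% DMSO vehicle, duplicates. Readout: PPP2R4 mRNA, Fluidigm qRT-PCR, housekeeping-normalized. Bidirectional curve fit vs DMSO baseline.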

[15] = read-out: Phosphatase and tensin (PTEN), PTEN (gene 5728); assay: LTEA_HepaRG_PTEN: Life Technologies and Expression Analysis (LTEA) Assay for Phosphatase and tensin (PTEN) using HepaRG (AID 2283523)
How it was run: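 HepaRG, 48 h exposure, 8-pt half-log series from 100 uM top, 0.5% DMSO vehicle, duplicates. Readout: Fluidigm qRT-PCR of PTEN transcript; housekeeping normalization (ACTB, GAPDH, POLR2A). Gain or loss fitted relative to DMSO baseline.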

[16] = read-out: solute carrier (SLC22A1), SLC22A1 (gene 6580); assay: LTEA_HepaRG_SLC22A1: Life Technologies and Expression Analysis (LTEA) Assay for solute carrier (SLC22A1) using HepaRG (AID 2283524)
How it was run: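 qRT-PCR readout (TaqMan, Fluidigm arrays) of SLC22A1 transcript, normalized to three housekeeping genes; bidirectional curve fit relative to 0.5% DMSO vehicle. Differentiated human HepaRG cells, 48 h chemical exposure, top concentration 100 uM, half-log steps, eight points.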

[17] = read-out: Pyruvate Dehydrogenase Kinase 4 (PDK4), PDK4 (gene 5166); assay: LTEA_HepaRG_PDK4: Life Technologies and Expression Analysis (LTEA) Assay for Pyruvate Dehydrogenase Kinase 4 (PDK4) using HepaRG (AID 2283525)
How it was run: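 HepaRG (human liver line), 48 h chemical exposure, 8-pt half-log CRC top 100 uM, 0.5% DMSO vehicle, duplicates. Readout: TaqMan qRT-PCR of PDK4 mRNA, housekeeping-normalized; gain/loss fit relative to DMSO baseline.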

[18] = read-out: NAD(P)H dehydrogenase [quinone] 1 (NQO1), NQO1 (gene 1728); assay: LTEA_HepaRG_NQO1: Life Technologies and Expression Analysis (LTEA) Assay for NAD(P)H dehydrogenase [quinone] 1 (NQO1) using HepaRG (AID 2283526)
How it was run: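 qRT-PCR read-out (Fluidigm TaqMan), normalized to three housekeeping genes, after 48 h chemical exposure of HepaRG cells. Concentrations: eight points, top 100 uM, half-log steps, 0.5% DMSO vehicle. Gain or loss of signal fitted relative to DMSO.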

Nuclear factor NF-kappa-B p105 subunit (Homo sapiens), sequence (P19838 whole entry, looked up): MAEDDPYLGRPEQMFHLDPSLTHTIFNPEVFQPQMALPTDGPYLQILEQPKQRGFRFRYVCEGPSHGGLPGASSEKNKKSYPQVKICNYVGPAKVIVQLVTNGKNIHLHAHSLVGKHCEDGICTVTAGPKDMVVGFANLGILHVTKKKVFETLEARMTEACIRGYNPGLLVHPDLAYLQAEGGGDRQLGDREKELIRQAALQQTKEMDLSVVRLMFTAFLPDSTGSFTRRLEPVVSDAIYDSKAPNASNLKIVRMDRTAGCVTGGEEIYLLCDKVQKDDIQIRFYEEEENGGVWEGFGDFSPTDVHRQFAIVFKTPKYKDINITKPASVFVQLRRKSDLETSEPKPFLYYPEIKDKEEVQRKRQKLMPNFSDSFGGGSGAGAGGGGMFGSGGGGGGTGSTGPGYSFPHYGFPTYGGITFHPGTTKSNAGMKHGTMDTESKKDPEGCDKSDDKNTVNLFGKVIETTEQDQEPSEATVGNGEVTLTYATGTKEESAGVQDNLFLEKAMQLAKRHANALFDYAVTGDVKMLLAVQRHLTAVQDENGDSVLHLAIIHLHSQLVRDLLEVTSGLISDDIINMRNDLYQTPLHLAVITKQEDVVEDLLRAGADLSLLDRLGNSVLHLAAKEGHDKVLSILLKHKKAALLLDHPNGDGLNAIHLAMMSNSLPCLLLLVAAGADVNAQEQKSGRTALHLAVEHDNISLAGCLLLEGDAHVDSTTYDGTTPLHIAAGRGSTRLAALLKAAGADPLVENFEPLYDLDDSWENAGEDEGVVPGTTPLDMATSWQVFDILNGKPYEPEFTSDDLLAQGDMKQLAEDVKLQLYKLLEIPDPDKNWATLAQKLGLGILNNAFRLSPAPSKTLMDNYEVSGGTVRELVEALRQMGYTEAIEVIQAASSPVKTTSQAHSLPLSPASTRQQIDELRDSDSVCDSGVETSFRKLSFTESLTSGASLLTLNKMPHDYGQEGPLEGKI

| Structure (SMILES) | outcome [1] | outcome [2] | outcome [3] | outcome [4] | outcome [5] | outcome [6] | outcome [7] | outcome [8] | outcome [9] | outcome [10] | outcome (MYC, MYC (gene 4609)) | outcome [11] | outcome [12] | outcome [13] | outcome [14] | outcome [15] | outcome [16] | AC50 [17] | outcome [18] | outcome [17] |
| --- | --- | --- | --- | --- | --- | --- | --- | --- | --- | --- | --- | --- | --- | --- | --- | --- | --- | --- | --- | --- |
| C=C(C)C(=O)OCCC(F)(F)C(F)(F)C(F)(F)C(F)(F)C(F)(F)C(F)(F)F | inactive | inactive | inactive | inactive | inactive | inactive | inactive | inactive | inactive | inactive | inactive | inactive | inactive | inactive | inactive | inactive | inactive | 14 µM (active) | inactive |  |
| CCCCCCC(=O)O | inactive | inactive | inactive |  | inactive | inactive | inactive | inactive | inactive | inactive | inactive | inactive |  |  | inactive | inactive | inactive |  | inactive | inactive |
| OC1CCC(C2CCCCC2)CC1 (configuration not stated) | inactive | inactive | inactive | inactive | inactive | inactive | inactive | inactive | inactive | inactive | inactive | inactive |  |  | inactive | inactive | inactive |  | inactive | inactive |
